CCHF vOTU inh = blocks the CCHF virus ovarian tumor domain protease; hit rate 0.55% among 370,000; CCHFV vOTU protease, Pep-AMC fluorescence; inhibition, % at 11.5 µM; AID 651958; in the data active = inhibition above about 30%
Anthrax LF inh2 = anthrax lethal factor protease inhibition. inhibition, % at 10 µM. AID 588501. P15917. hit rate 0.12% among 360,000. multiplex microsphere protease cleavage assay, LF
Autofluor counter = counter-screen for toxin protease inhibitors: compound fluorescence; fluorescence intensity (no concentration beside the values); hit rate 3.1% among 360,000; compound autofluorescence counterscreen, microsphere flow cytometry; active compounds read high; in the data active = fluorescence intensity above about 16000; inconclusive = no clear call, values can overlap the other calls
BoNT-F LC inh = blocks Botulinum neurotoxin F light chain protease; Multiplex microsphere protease cleavage assay, flow cytometry; inhibition, % at 10 µM; hit rate 0.22% among 360,000; AID 588497; in the data active = inhibition above about 35%, passing the limit was not always enough; inconclusive = no clear call, values can overlap the other calls
BoNT A protease = blocks Botulinum neurotoxin A light chain protease. hit rate 0.17% among 360,000. inhibition, % at 10 µM. multiplex microsphere protease substrate cleavage, flow cytometry
3CLpro inhibitor = SARS-CoV 3CLpro protease inhibition | P0C6X7 | hit rate 0.14% among 290,000 | AID 1706 | inhibition, % at 6 µM | recombinant SARS-CoV 3CLpro, quenched FRET peptide cleavage; in the data active = inhibition above about 12%
Each line names hits and unclear results; the compound was inactive in the other large screens. In the library only some 3.9% were active in any assay of this set; here they are far more common. Cut-off read from the data, not from the text of the source, unless noted: active = inhibition above about 30%; inconclusive = no clear call, values can overlap the other calls; inactive = below that.

Cc1csc(Sc2ccc([N+](=O)[O-])cc2C(=O)OCC(=O)NC2CCCC(C)C2C)n1 (stereo not drawn)	Autofluor counter 16483
CC(=O)Nc1ccccc1NC(=O)C(F)(F)F	Autofluor counter 16513
Cc1ccc(CNC(=O)C2CC=CCC2C(=O)O)cc1 (stereo not drawn)	none
Cc1nnc(C)c2c(C)n(C(C)c3ccccc3)c(C)c12 (stereo not drawn)	none
O=C(CSc1nc(=O)n(CCCN2CCOCC2)c2c1CCCC2)Nc1ccc(F)cc1F	none (no result: Anthrax LF inh2, Autofluor counter, BoNT-F LC inh, BoNT A protease, 3CLpro inhibitor)
COc1cccc(CNCCSc2nnnn2C)c1	none
CC1CCN(C(=O)C2CC(c3ccc(F)cc3)=NO2)CC1 (stereo not drawn)	none (no result: CCHF vOTU inh)
CCCOc1ccc(C(=O)c2nc3c(n2O)CCCC3)cc1	Autofluor counter 22563
COc1ccc(C)cc1CN1C(=O)c2ccccc2C1=O	none
Cc1cnc(C(=O)Nc2ccc(C(C)C)cc2)cn1	none
OC1(c2cccc(C(F)(F)F)c2)CCNCC1	Autofluor counter 20667
COc1ccc(CNC(=O)c2noc3c2CCCCC3)cc1	Autofluor counter 21035
O=S(=O)(c1ccc(Br)s1)N1CCC(Cc2ccccc2)CC1	Autofluor counter 23471
c1csc(-c2nnc(SCc3cccc4ccccc34)o2)c1	none (no result: Anthrax LF inh2, Autofluor counter, BoNT-F LC inh, BoNT A protease, 3CLpro inhibitor)
O=C(Nc1ccccc1Cl)c1cnccn1	none
COC(=O)c1cccc(NC(=O)/C(=C\c2ccccc2)NC(=O)c2ccccc2Cl)c1	none
O=C(Cc1ccccc1)NCC(=O)N1CCCCCC1	Autofluor counter 22214
COc1ccc(NCC(=O)Nc2ccc(C#N)cc2)cc1Cl	Autofluor counter 22730
COc1ccc(NC(=O)C(OC(=O)c2cnccn2)c2ccccc2)cc1Cl (stereo not drawn)	none
CC(=O)NC1CCCCN(C(C)C)C1=O (stereo not drawn)	none (no result: Anthrax LF inh2, Autofluor counter, BoNT-F LC inh, BoNT A protease, 3CLpro inhibitor)
CCN(CC)S(=O)(=O)c1cc(NC(=O)Cn2cnc3ccccc3c2=O)ccc1C	Autofluor counter 16361
Cc1cc(C)n(-c2nc3ccccc3nc2N2CCCCCC2)n1	none
Cc1ccccc1Cn1cnc2c([N+](=O)[O-])c(C)c(C)cc21	Autofluor counter 21365
O=C(/C=C(\Nc1ccc(F)cc1)c1ccccc1)c1ccccc1	none (no result: Anthrax LF inh2, Autofluor counter, BoNT-F LC inh, BoNT A protease, 3CLpro inhibitor)
CCOCN(C(=O)Cn1c(CO)nc2ccccc21)c1c(C)cccc1CC	Autofluor counter 21035
COc1cccc(CSc2nc3sc(C)c(C)c3c(=O)n2Cc2ccco2)c1	Autofluor counter 19855
CC1CC(C)CN(C(=O)c2ccc(S(=O)(=O)N3CC(C)CC(C)C3)cc2)C1 (stereo not drawn)	none
CC(C)(C)NC(=O)CSc1nc2ccc(Nc3nc(N4CCOCC4)nc(N4CCOCC4)n3)cc2s1	none
Cc1csc(C(=O)O)c1NC(=O)c1ccc(F)cc1	none
CCOC(=O)N1CCN(Cc2ccccc2F)CC1	Autofluor counter 20462
CCC/C=C/c1ccc(CN2C(C(C)C)C(=O)N(Cc3cn(CC4CCCCC4)nn3)CCS2(=O)=O)cc1 (stereo not drawn)	none (no result: 3CLpro inhibitor)
COc1ccccc1CNC(=O)c1ccccc1N	none (no result: CCHF vOTU inh)
CCCN(CC(=O)Nc1ccccc1C)C(=O)c1sc2ccccc2c1Cl	none (no result: 3CLpro inhibitor)
O=C(NC1CCCC1)c1ccc(CS(=O)(=O)c2cccc(C(F)(F)F)c2)o1	Autofluor counter 22398
CC(=O)c1ccccc1NC(=O)COC(=O)CSCC(=O)Nc1cc(C)on1	none (no result: 3CLpro inhibitor)
CC(=O)Oc1ccc(N2C(=O)C3C4C=CC(CO)(O4)C3C2=O)cc1 (stereo not drawn)	none
CC(C)CC(=O)N1CCN(Cc2ccccc2Cl)CC1	none
COc1ccc(C(=O)Cn2c3ccccc3n3nc(CCC(=O)O)c(=O)nc23)cc1OC	Autofluor counter 20229
CCOCCCN(CCC#N)C(=O)C1CCN(S(=O)(=O)c2ccc(-n3cnnn3)cc2)CC1	none
NS(=O)(=O)c1cccc(NC(=O)CCS(=O)(=O)c2ccc(Cl)cc2)c1	none
CCOC(=O)COc1ccccc1-c1ccno1	Autofluor counter 21115, BoNT A protease inconclusive
CCn1c(SCc2cccc(F)c2)nc2c(c1=O)SCC2	none
CCOC(=O)N1CCN(CC(=O)Nc2c(C(=O)OC)[nH]c3cc(C)ccc23)CC1	Autofluor counter 23057
c1ccc(SCc2nc3ccccc3[nH]2)cc1	Autofluor counter 24904
Clc1ccc(SCc2nc3ccccc3[nH]2)cc1	Autofluor counter 21863, BoNT A protease inconclusive
O=S(=O)(Nc1cccc(S(=O)(=O)N2CCCC2)c1)c1ccccc1F	none (no result: 3CLpro inhibitor)
Cc1cnc(C(=O)Nc2ccc(F)cc2)cn1	Autofluor counter 21955
CCN1CCN(C(=O)c2ccc(CS(=O)(=O)Cc3ccccc3F)o2)CC1	Autofluor counter 25125
Cc1ccc2c(c1)CCCN2C(=O)c1ccco1	Autofluor counter 22783
CCOc1ccc(-c2n[nH]c(=S)o2)cc1	none
Cc1nc(NC(=O)/C=C/c2ccccc2)sc1C(=O)Nc1ccc(Cl)cc1	Autofluor counter 23690
COc1ccc(C2=NOC(C(=O)NC(C)(C)C)C2)cc1 (stereo not drawn)	Autofluor counter 22564
O=C(/C=C/c1ccco1)Nc1sc2c(c1C(=O)O)CCC2	Autofluor counter 16426
Cc1ccc(/C=N/NC(=O)CSc2nnc(-c3ccccc3)n2-c2ccc(Cl)cc2)o1	none
Cc1cc(S(=O)(=O)Nc2ccc3ccccc3c2)c(C)s1	Autofluor counter 19290
CC(NS(=O)(=O)c1ccccc1)C(c1cccs1)N1CCN(c2ccccc2)CC1 (stereo not drawn)	Autofluor counter 17711
COc1ccc(N2CCN(C(=O)Cc3ccc(Br)cc3)CC2)cc1	none
O=C(Nc1cccnc1)c1cnn2cccnc12	none
Cc1ccc(/C=C2\SC(=S)N(C3CCS(=O)(=O)C3)C2=O)cc1 (stereo not drawn)	none
CCn1c(SCC(=O)Nc2cc(C)on2)nnc1-c1ccc(S(=O)(=O)N2CCCC2)cc1	Autofluor counter 20376, BoNT A protease inconclusive
CCn1cc(C(=O)C(F)(F)F)c2ccccc21	Autofluor counter 22281
Clc1ncccc1-c1nc2ccccc2n1Cc1ccccc1	Autofluor counter 20310, BoNT A protease inconclusive (no result: CCHF vOTU inh)
CC1(C)CC(=O)C(C=NCCc2ccc(S(N)(=O)=O)cc2)=C(O)C1	Autofluor counter 23978
O=C(O)CCc1ccc(S(=O)(=O)NCCc2ccccc2)cc1	Autofluor counter 20869
CCC(=O)N1CCN(c2ccc(NC(=O)c3cccs3)cc2)CC1	Autofluor counter 17020
Cc1ccc(-c2cnc(N)n2C)cc1C	Autofluor counter 23519
COc1ccc2c(c1)CCc1c(C(=O)N3CCCc4ccccc43)noc1-2	none
CCc1ccc(CNCCSc2nnnn2C)cc1	Autofluor counter 23525
